In all, about 4,100 compounds went through this assay and about 1,600 (39%) were called active. Another 25% or so got no clear call; they are omitted. Some of the results follow. Values without a mark were called inactive. Calls come from the whole dose curve; as a rule, active = well fitted inhibition curve with a large enough effect; inconclusive = small, poorly fitted or top-dose-only effect; inactive = no such curve, though single readings can be large or run the other way.
% is set by controls: 0 for no effect and ±100 for the full control effect; potency is the fitted concentration of half-maximal effect.

A short description of the experiment: qHTS Validation assay for Inhibitors of Plasmodium falciparum Dd2 growth in vitro. Note: nearly all actives have a fitted effect of over 70% in size. Conditions: P. falciparum Dd2 in RBCs, SYBR Green growth, 72 h; series mostly up to 28.7 µM; activity change, negative = inhibition: at the top concentration. The method, boiled down: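 P. falciparum Dd2-infected red blood cells (2.5% hematocrit, 0.3% parasitemia) grown 72 h at 37 °C under 5% O2 with compounds in a titration, 29 uM to 0.5 nM final. Growth read as SYBR Green-1 fluorescence after ~16 h lysis; artesunate 300 nM as positive control.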
(In general: Quantitative high-throughput screening tests each substance at several concentrations.)
For `Cc1noc(-c2ccn3c(CNC(=O)c4ccccc4Cl)nnc3c2)n1`, the “activity change, negative = inhibition” value is 10.4%.
Regarding `O=C(Nc1ccc(F)cc1F)N1CCOc2ccc(CN3CCc4ccccc4C3)cc2C1`, the Potency was 16.8 µM (active).
With `Cc1oc2ccc(O)c(CN3CCN(Cc4ccccc4)CC3)c2c1C(=O)Nc1cccc(Cl)c1C`, the Potency is 0.596 µM (active).
Regarding `Cc1ccc(N(C)C2=NC(=O)CS2)cc1Cl`, the Potency was 9.44 µM (active).
Same read-out and setting: the figure for `Cc1ccc(-n2cc(CNCCc3ncc(C)[nH]3)c(-c3ccc(F)cc3)n2)cc1` is 15 µM (active).
In the case of `CCOC(=O)CC(=O)CSc1ccc2nnc(-c3ccccc3)n2n1`, the “activity change, negative = inhibition” value was -4.34%.
Take `Cc1ccc(NC(=O)Cn2ccnc2)cc1C`: the “activity change, negative = inhibition” value was 49.5%.
With `Cc1nnc([C@@H]2CC(F)(F)CN2C(=O)c2ccoc2C)o1`, the “activity change, negative = inhibition” value is 33.4%.
Take `COc1ccc(-c2cc3c(=O)n(CCNC(=O)c4cc(OC)cc(OC)c4)ccn3n2)cc1`: the “activity change, negative = inhibition” value is 18.8%.
For the molecule `CC1=C[C@@H](CN2CCN(c3ncccn3)CC2)[C@H](C(C)C)C[C@H]1Cc1nnc(COc2ccc(F)cc2)o1`, the Potency is 0.75 µM (active).
Still for that read-out and setting: with `O=C(C1CC1)N1CCc2cc(Br)cc(S(=O)(=O)N3CCN(c4cccc(C(F)(F)F)c4)CC3)c21` the figure was 4.73 µM (active); with `CCCn1c(=N)c(C(=O)NC2CCCC2)cc2c(=O)n3cccc(C)c3nc21`, 5.96 µM (active).
For the molecule `COC(=O)[C@H]1[C@H]2C[C@@H]3c4[nH]c5cc(OC)ccc5c4CCN3C[C@H]2C[C@@H](OC(=O)/C=C/c2cc(OC)c(OC)c(OC)c2)[C@@H]1OC`, the Potency is 5.31 µM (active).
The same measure, in the same setting: the figure for `CCc1cccc2sc(N3CCN(C(=O)c4ccc([N+](=O)[O-])o4)CC3)nc12` is 1.06 µM (active).
As for `Cc1ccc(Sc2ccc(NC(=O)CCl)cc2)cc1C`, the Potency is 9.44 µM (active).
Consider `CCOc1ccc(NC(=O)CN2C(=O)NC(C)(c3ccc(OC(F)F)cc3)C2=O)cc1` (configuration not stated), for which the Potency was 9.44 µM (active).
Take `CC1CCCN(Cc2c(O)ccc3c(=O)c(Oc4ccc(C(C)(C)C)cc4)c(C(F)(F)F)oc23)C1` (configuration not stated): the Potency is 0.299 µM (active).
As for `COc1ccc(S(=O)(=O)N2CCN(C(=S)NCC3CCCO3)CC2)cc1OC` (configuration not stated), the Potency is 6.68 µM (active).
Still for that read-out and setting: with `Cc1ccc(Oc2c(C(F)(F)F)oc3c(CN4CCC(C)CC4)c(O)ccc3c2=O)cc1` the figure was 1.68 µM (active); with `Clc1ccc2c(NCc3ccccn3)ccnc2c1`, 2.11 µM (active); with `C[C@]1(CO)[C@H]2Cc3sc(NC(=O)c4cccc(F)c4)nc3[C@@H](CC(=O)N3CCOCC3)[C@]2(C)CC[C@H]1O`, 8.41 µM (active).
With `O=C1Cc2cc(S(=O)(=O)N3CCN(c4cccc(Cl)c4)CC3)ccc2N1`, the “activity change, negative = inhibition” value was -37.7%.
Consider `c1ccc2c(NCCc3c[nH]c4ccccc34)c3ccccc3nc2c1`, for which the Potency is 1.88 µM (active).
For the molecule `Cc1nc(-c2c3n(c(=O)n(Cc4ccc(OC(F)(F)F)cc4)c2=O)CCCC3)no1`, the “activity change, negative = inhibition” value is -13.9%.
As for `COc1cncc(Nc2ncc(-c3c(C)noc3C)c3c2OCC3)c1`, the “activity change, negative = inhibition” value was -18.9% [at 43.1 µM].
Take `COCCNc1nc2cc(C(=O)N3CC[C@H](CO)[C@@H](O)C3)ccc2n1C`: the “activity change, negative = inhibition” value was 19%.
With `Cc1ccc(C(=O)NCCn2c(C)cc3ccccc32)cc1C`, the “activity change, negative = inhibition” value was 0%.
As to `COc1ccc(-c2cn(CCc3c[nH]c4ccccc34)nn2)cc1`, the “activity change, negative = inhibition” value is 15%.
With `COc1ccc2c(c1)OC(C)(C)C(c1ccccc1)C2c1ccc(OCCN2CCCC2)cc1` (configuration not stated), the Potency was 6.68 µM (active).
With `COCc1cc(=O)n(CC(=O)NCc2cccc(OC)c2)c(N2CCOCC2)n1`, the “activity change, negative = inhibition” value is 3.01%.
Same read-out and setting: the figure for `COc1cccc(CNC(=O)Cn2c(SCC(=O)Nc3ccc(F)cc3)nc3ccccc32)c1` is -22.5%; for `CCNC(=O)NC(=O)C(C)Sc1nc2ccccc2c(=O)n1-c1cccnc1` (configuration not stated) it is 14.2%.
Take `CN1CCN(c2ccc(Nc3ccnc4cc(Cl)ccc34)cc2)CC1`: the Potency was 0.188 µM (active).
Consider `c1ccc(CCc2nc3nccc(-c4ccc5c(c4)OCCCO5)n3n2)cc1`, for which the “activity change, negative = inhibition” value was -24.7%.
For `O=C1c2ccccc2C2=Nc3ccccc3SC(c3ccccc3F)C12` (configuration not stated), the Potency is 4.73 µM (active).
With `CCCCC(CC)CNC(=O)CCCCCn1c(=O)[nH]c2ccsc2c1=O` (configuration not stated), the “activity change, negative = inhibition” value is -7.19%.
On to `COc1ccc(S(=O)(=O)N2CCC3(CC2)OCCN3S(=O)(=O)c2c(C)cc(C)cc2C)cc1`, for which the Potency is 2.66 µM (active).
On to `O=C(COC(=O)c1ccc(-n2cnnn2)cc1)c1ccc(Br)cc1`, for which the “activity change, negative = inhibition” value was 22.8%.
The same measure, in the same setting: with `c1ccc(COc2cncc(-c3cccnc3)c2)cc1` the figure was 1.56%; with `CCOC(=O)C1CCN(C(=O)CSc2nc(N)cc(=O)[nH]2)CC1`, 21.4%; with `CC(=O)N1CCN(C(=O)C[C@@H]2CCNC[C@@H]2Cc2cc(CSc3ccccc3)on2)CC1`, -1%.
On the same count and under the same terms, the figure for `CCOc1ccc(C(=O)NCc2nc3cccnc3n2Cc2cccc(OC)c2)cc1` is 20.1%; for `COc1ccc(CNc2ncnc3c2cnn3-c2ccc(C)c(C)c2)cc1` it is 38.6%.
Turning to `Oc1ccccc1C1=NN(c2ccccc2)C(c2ccccc2)C1` (configuration not stated), the Potency is 7.5 µM (active).
On to `Cc1cccc(CSc2nn3c(=O)c(C)nnc3s2)c1`, for which the “activity change, negative = inhibition” value was -11%.
For `Cc1ccccc1OCCSc1nc2ccc(NC(=O)c3cccs3)cc2s1`, the Potency is 5.31 µM (active).
`COc1ccc(C2Sc3ccccc3NC3=C2C(=O)c2ccccc23)c(OC)c1OC` (configuration not stated): the Potency was 0.75 µM (active).

The values above are taken from PubChem BioAssay AID1347416 (National Center for Advancing Translational Sciences (NCATS), 2020).
